The values below come from PubChem BioAssay.

Activity calls are given as the source filed them. No rule for the calls is given here.

This test deals with Aerobactin synthetase IucA (Klebsiella pneumoniae hvKP1). Description: IucA enzyme inhibition, primary screen, biochemical, Spectrum library (AID 1346200).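 Also: 100% = wells without compound and 0% = wells lacking enzyme.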 The conditions noted are these: malachite green pyrophosphate, A620, at 8 µM, stronger effect = lower value.
`Cc1[nH]c(C)c(Cl)c(=O)c1Cl`: the activity remaining is 121% (inactive). `COc1cc(OC)c2c(c1Cl)OC1(C2=O)C(O)=CC(=O)CC1C` (centres undefined): the activity remaining was 107% (inactive).

On to `O=C1OC2(c3ccc(O)cc3Oc3cc(O)ccc32)c2ccccc21`, for which the activity remaining is 111% (inactive). In the case of `COc1cccc(/C=C/C(=O)O)c1C(C)C`, the activity remaining was 122% (inactive). Turning to `O=c1[nH]c(=O)n(C2C[C@@H](O)[C@@H](CO)O2)cc1F` (some centres undefined), the activity remaining was 120% (inactive). For `CN(Cc1cc(Br)cc(Br)c1N)C1CCCCC1`, the activity remaining is 112% (inactive). Take `O=C(O)COCCN1CCN(C(c2ccccc2)c2ccc(Cl)cc2)CC1` (centres undefined): the activity remaining is 116% (inactive).

On to `CCn1cc(C(=O)O)c(=O)c2cc(F)c(N3CCNCC3)cc21`, for which the activity remaining is 115% (inactive). `O=c1c(-c2ccc(O)cc2)coc2c(C3O[C@H](CO)[C@@H](O)[C@H](O)[C@H]3O)c(O)ccc12` (some centres undefined): the activity remaining was 105% (inactive).

Turning to `NC(N)=N/N=C\c1c(Cl)cccc1Cl`, the activity remaining was 97% (inactive). For the compound `O=C1CC(c2ccc(O)cc2)Oc2ccccc21` (centres undefined), the activity remaining is 92% (inactive). `C[C@]12CCC3c4ccc(OS(=O)(=O)O)cc4CCC3C1CCC2=O` (some centres undefined): the activity remaining was 122% (inactive). `Cc1onc(-c2ccccc2)c1C(=O)NC1C(=O)N2[C@@H]1SC(C)(C)[C@@H]2C(=O)O` (some centres undefined): the activity remaining is 106% (inactive).

Turning to `CC/C(=C(/CC)c1ccc(O)cc1)c1ccc(O)cc1`, the activity remaining was 104% (inactive). For the compound `Oc1cc(O)c2c(c1)O[C@H](c1cc(O)c(O)c(O)c1)[C@H](O)C2`, the activity remaining is 116% (inactive). Take `COc1cc([C@H]2Oc3cc([C@H]4Oc5cc(O)cc(O)c5C(=O)[C@@H]4O)ccc3O[C@@H]2CO)ccc1O`: the activity remaining is 122% (inactive).

For `O=C1C=CC(=C(c2ccc(O)cc2)c2ccc(O)cc2)C=C1`, the activity remaining was 105% (inactive). For the compound `CNS(=O)(=O)Cc1ccc2[nH]cc(CCN(C)C)c2c1`, the activity remaining is 115% (inactive). Turning to `CC(C)(Oc1ccc(Cl)cc1)C(=O)O`, the activity remaining is 122% (inactive).

For the compound `C=C1C2CC[C@@]3(C)[C@H](c4ccoc4)OC(=O)C[C@]13O[C@H]1CC(=O)C(C)(C)[C@H](C(O)C(=O)OC)[C@@]21C` (some centres undefined), the activity remaining was 95.2% (inactive). As to `CN[C@@H]1C(OC2[C@H](O[C@H]3[C@H](O)[C@@H](O)[C@H](N=C(N)N)[C@@H](O)[C@@H]3N=C(N)N)OC(C)[C@]2(O)CO)OC(CO)C(O)C1O` (some centres undefined), the activity remaining was 111% (inactive).

As to `C1CCC(C(CC2CCCCN2)C2CCCCC2)CC1` (centres undefined), the activity remaining was 103% (inactive).

Consider `CC(=O)CC(=O)CCC(=O)O`, for which the activity remaining was 102% (inactive). The same measure for `CC(=O)Nc1ccccc1`: 103% (inactive); for `CCn1cc(C(=O)O)c(=O)c2cnc(N3CCCC3)nc21`: 105% (inactive). Take `CN(C)C(=O)Nc1ccc(Cl)c(Cl)c1`: the activity remaining is 109% (inactive). Take `N[C@@H](CCC(=O)N[C@@H](CS)C(=O)NCC(=O)O)C(=O)O`: the activity remaining is 101% (inactive). Turning to `CC(C)NCC(O)COc1ccc(CC(N)=O)cc1` (centres undefined), the activity remaining was 117% (inactive). For `COc1c2occc2c(OC)c2c(=O)cc(C)oc12`, the activity remaining was 116% (inactive). For `COc1cc(C)c(C(=O)Oc2cc(C)c(C(=O)O)c(O)c2C)c(OC)c1C`, the activity remaining is 91.1% (inactive). `COc1cc2ccc(=O)oc2c(O)c1O`: the activity remaining was 112% (inactive). Take `COc1ccc(C(C)=O)c(O)c1`: the activity remaining is 83.8% (inactive). Turning to `O=C1CC(c2ccc(O)c(O)c2)Oc2cc(O)cc(O)c21` (centres undefined), the activity remaining was 109% (inactive).

Turning to `Oc1c(Cl)cc(Cl)c2cccnc12`, the activity remaining was 113% (inactive).

Regarding `Cc1cc2cc3c(C)cc(=O)oc3c(C)c2o1`, the activity remaining is 117% (inactive). For `COC1=CC(=O)C(O)=C/C1=C\C=C\c1ccccc1`, the activity remaining is 106% (inactive). For `C=CCSSSCC=C`, the activity remaining was 91.6% (inactive).

For `COc1ccc(-c2coc3cc(OC(C)=O)cc(OC(C)=O)c3c2=O)cc1`, the activity remaining was 92.5% (inactive). The same measure for `Nc1ccc(S(=O)(=O)Nc2ccc(Cl)nn2)cc1`: 112% (inactive).
